Source: PubChem (National Center for Advancing Translational Sciences (NCATS))
Only some compounds are listed: those with a hit (about 7.3% of all), similar ones and a draw of the others.
HCV inh – qHTS Assay for Inhibitors of Hepatitis C Virus (HCV). Potency, µM (titrated, usually from 41.8 µM), without a hit: at the highest dose activity change, negative = inhibition, hits mostly inhibitors. AID 651820, 2012. hit rate 3.4% among 340,000. Huh7.5.1 HCVcc-Cre infection, luciferase reporter, 44 h; active = well fitted inhibition curve with a large enough effect; inconclusive = small, poorly fitted or top-dose-only effect, or another doubt; inactive = no such curve, though single readings can be large or run the other way; also: potency is read from the fitted curve at half-maximal effect
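Cells seeded at 1,000/well and cultured 4 h, then compounds added followed by HCVcc-Cre virus (~0.5 moi). After 44 h further culture, luciferase substrate was added, plates held 15 min at room temperature, and luminescence read for 15 sec.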
VACV Venus inh – qHTS for Stage-Specific Inhibitors of Vaccinia Orthopoxvirus: Venus Reporter Primary qHTS | hit rate 0.46% among 330,000 | Vaccinia virus Venus reporter expression, fluorescence | Potency, µM (top dose mostly 36.5 µM), inactives show top-dose activity change, negative = inhibition, hits mostly inhibitors | AID 720580, 2013; calls by dose curve; tested in A549 cells; also: potency is read from the fitted curve at half-maximal effect; nearly all actives have a fitted effect of over 30% in size
HCMV antiviral – qHTS Assay for inhibitors of the human cytomegalovirus (HCMV) | HFF cells, HCMV-luciferase reporter, 72 h; active compounds read low | activity change, negative = inhibition, % at 57.5 µM | hit rate 4.5% among 410,000 | AID 1259415, 2018; in the data active = activity change below about -60%; inconclusive = no clear call, values can overlap the other calls; inactive = above about -39%
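Inhibition of viral replication was scored as loss of reporter luminescence in HFFs infected with HCMV-luciferase (MOI 1 PFU/cell) for 72 h; compounds tested at 2 doses, normalized to buffer and Salinomycin controls.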
FMDV inh – High Throughput Screening for Foot and Mouth Disease Virus Antivirals; hit rate 1.2% among 410,000; Potency, µM (highest dose often 57.9 µM), for inactives: at the top dose activity change, negative = inhibition, hits mostly inhibitors; AID 1159524, 2015; FMDV antiviral cell-based qHTS; calls by dose curve; tested in HEK293T cells; also: read-out not given here; potency is read from the fitted curve at half-maximal effect; nearly all actives have a fitted effect of over 45% in size
VACV mCherry inh – qHTS for Stage-Specific Inhibitors of Vaccinia Orthopoxvirus: mCherry Reporter Primary qHTS | Vaccinia virus mCherry reporter infection, fluorescence | Potency, µM (series often up to 36.5 µM), inactives show top-dose activity change, negative = inhibition, usual class: inhibitors | hit rate 0.63% among 310,000; calls by dose curve; tested in A549 cells; also: potency is read from the fitted curve at half-maximal effect; nearly all actives have a fitted effect of over 35% in size
An asterisk follows results filed as active; i = inactive; ? = inconclusive; nt = no result shown; [ ] = another dose, or the depositor's remark. % is scaled to controls: 0 for no effect and ±100 for the full control effect.

SMILES	HCV inh	VACV Venus inh	HCMV antiviral	FMDV inh	VACV mCherry inh
COc1cc(CCCN2C(=S)NC[C@@H]2c2ccccc2)cc(OC)c1OC	?	-16%	-99*	62%	i
CC(C)c1nn2c(=O)cc(COC(=O)c3ccc(NC(=O)c4cccs4)cc3)nc2s1	nt	-20%	-21	15%	-6%
CCCS(=O)(=O)NC(=O)C1(C)CCN(C(=O)c2cc(F)ccc2C)C1 (configuration not stated)	nt	2%	1	-18%	1%
Cc1cc(CC(=O)O)c(C)cc1CC(=O)O	10%	-13%	-6	0%	nt
Fc1ccccc1COc1cccc(/C=N/n2cnnc2)c1	17%	nt	-26	-28%	nt
O=C(c1ccco1)N1CCN(C(=O)C2CCN(S(=O)(=O)c3cnc[nH]3)CC2)CC1	32µM*	-9%	49	13%	-15%
CCOC(=O)C1=C[C@@H](C(C)(C)C)N(S(=O)(=O)c2ccc([N+](=O)[O-])cc2)[C@H]1c1ccccc1	nt	-6%	-75*	?	i
CCOc1ccc(Nc2nc(-c3cccc(Cl)c3)c3c(n2)-c2ccccc2OC3)cc1	nt	-14%	-75*	-18%	-12%
COc1cccc(NC(=O)Nc2nc(-c3ccc(OC)c(OC)c3)cs2)c1	2.8µM*	14µM*	-99*	25µM*	?
CCn1c(C(=O)N2CCCC(C(=O)N3CCN(c4cc(C)ccc4C)CC3)C2)cc2sccc21 (configuration not stated)	nt	-9%	-24	?	-19%
Cc1ccc(NC(=O)Nc2ccc3nc(N4CCN(C)CC4)cc(C)c3c2)cc1C	nt	-22%	-100*	-2%	-27%
CC(=O)N1CCc2cc(S(=O)(=O)NC(Cc3ccccc3)C(=O)NCc3ccccc3)ccc21 (configuration not stated)	nt	-9%	-4	1%	-13%
O=C(CN(c1ccccc1)S(=O)(=O)c1ccccc1)Nc1ccccc1C(=O)NCc1ccco1	?	-12%	-62*	-12%	-20%
O=S(=O)(c1ccc(Cl)cc1)N1CCCC(c2nc(-c3ccc(F)cc3)no2)C1 (configuration not stated)	13%	-20%	20	-6%	i
CC1CN(S(=O)(=O)c2cccc(C(=O)Nc3ccccc3N3CCCC3)c2)CC(C)O1 (configuration not stated)	32µM*	-28%	-32	?	-10%
COc1cc(NC(=O)c2cc3ccccc3cc2OC)ccc1NC(=O)c1cccs1	3.2µM*	nt	nt	?	nt
CC(=O)c1cccc(NC(=O)COC(=O)c2ccc(S(C)(=O)=O)c([N+](=O)[O-])c2)c1	5µM*	-14%	-24	?	-10%
CCNC(=S)NNC(=O)c1ccc(S(=O)(=O)NCc2ccco2)cc1	18%	-18%	-100*	15%	-12%
CCOC(=O)c1c(-c2ccc([N+](=O)[O-])cc2)[nH]c2ccc(C)cc12	nt	nt	-22	nt	nt
CCOc1ccc(NC(=O)C(C)Oc2ccccc2C(=O)Nc2ccc(C)c(Cl)c2)cc1 (configuration not stated)	11µM*	nt	88	26%	nt
CCCCNC(=S)NCC(c1ccccc1)c1c[nH]c2ccccc12 (configuration not stated)	?	-13%	?	4%	-15%
COc1ccccc1Oc1ccc(N/C=C/C(=O)c2ccc(C)o2)cc1	22µM*	-23%	?	0%	?
CCCN(CCC)C(=O)/C=C/c1cccc([N+](=O)[O-])c1	14%	-14%[7.34 µM]	11	-19%	-2%[7.34 µM]
COCCn1c(-c2cccs2)csc1=Nc1cccnc1	-27%	-20%	-25	22µM*	i
O=C(NC(=S)NNC(=O)c1ccccc1O)c1ccc([N+](=O)[O-])cc1	?	-10%	-70*	-9%	-9%
SMILES	HCV inh	VACV Venus inh	HCMV antiviral	FMDV inh	VACV mCherry inh
FC(F)(F)c1ccc2c(c1)N(CCCN1CCN(CCCl)CC1)c1ccccc1S2	?	?	-73*	11µM*	nt
Cn1nc(CC(=O)NCc2ccc(F)cc2)c2ccccc2c1=O	11µM*	-15%	?	?	-14%
Cc1cc(Nc2cccc(C(F)(F)F)c2)n2nc(C)nc2n1	1%	10µM*	18	0%	nt
O=C1c2ccccc2[C@@H]2Cc3csc[n+]3[C@H]12	nt	3%	4	-15%	35%
COc1cccc(-c2nnc3n2N=C(C(C)(C)C)CS3)c1	11µM*	nt	-98*	-17%	nt
Cc1ccc(C(=O)OCC(=O)NC2CCCC2)cc1C	13%	-1%	-78*	25%	-7%
Cc1[nH]c2ccccc2c1N=Nc1ccc(F)cc1	?	-21%	-31	0%	-21%
CC(C)Cn1c(N)c(S(=O)(=O)c2cccs2)c2nc3ccccc3nc21	?	?	nt	0%	nt
Cc1ccc(CNC(=O)Cn2cnc(S(=O)(=O)N3CCC(C)CC3)c2)o1	22%	nt	-1	-13%	nt
CCOC(=O)NN1C(=O)c2ccccc2NC1c1cccs1 (configuration not stated)	?	-7%	7	-11%	-7%
CCc1ccc(Nc2cc(C)nc3nc(Cc4ccc(Cl)cc4)nn23)cc1	nt	?	-92*	?	?
CC(C)(C)C1CCc2c(sc(N)c2C(N)=O)C1 (configuration not stated)	-20%	-14%	nt	-22%	-25%
C[C@H](NC(=O)c1ccco1)C(=O)Nc1nc(-c2ccccn2)cs1	-13%	-13%	-25	-18%	-12%
O=C(Nc1ccccc1O)c1cc(S(=O)(=O)N2CCOCC2)c(Cl)cc1Cl	nt	-25%	?	16µM*	-23%
COc1cccc(Cn2c(=O)cnc3cnc(Oc4cccc(Cl)c4)nc32)c1	nt	nt	nt	1%	nt
COc1ccc(CNC(=O)CN2CCC(C(=O)c3ccc(OC)cc3)CC2)cc1	13µM*	nt	-78*	?	nt
Cc1ccccc1OCC(=O)NNC(=O)C1CC(=O)N(c2ccc3c(c2)OCCO3)C1 (configuration not stated)	1%	nt	-2	-4%	nt
CCOC(=O)Cn1c(=O)oc2cc(S(=O)(=O)N3CCN(c4ccc(Cl)cc4)CC3)ccc21	nt	-7%	-18	-23%	-2%
Cc1ccccc1NS(=O)(=O)c1cc(C(=O)Nc2cccnc2)ccc1C	32µM*	-14%	-35	14%	-26%
